PubChem BioAssay (EPA / NIEHS)
Records with an inconclusive call do not appear. Calls of active or inactive are those of the source. The calls were made as follows: active = hit-call score of the fitted dose curve at least 0.9, where 1 is the maximum; inconclusive = response in the unintended direction; inactive = score below 0.9.

Assay: ATG_XTT_Cytotoxicity: Cytotoxicity Assessment in the Attagene TRANS-FACTORIAL HepG2 Assay (AID 2283584);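 as to AC50: cells exposed to compound for 24 h before reading; active means loss of viability signal versus DMSO baseline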
Method in brief: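 Cells: human HepG2, transiently transfected with MRTU reporter constructs. Exposure 24 h. Readout: XTT, cell number. Baseline/neg ctrl DMSO; loss-of-signal scored.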

| SMILES | outcome | AC50 |
| --- | --- | --- |
| CCOC(=O)[C@H](O)[C@@H](O)C(=O)OCC | inactive |  |
| CCc1occc(=O)c1O | inactive |  |
| N#Cc1ccc(C2CCCc3cncn32)cc1 (centres undefined) | inactive |  |
| CCCCCC(=O)OCC | inactive |  |
| O=C1CCCCC1C1CCCCC1 (centres undefined) | inactive |  |
| C=CC(=O)OCC(C)OCC(C)OCC(C)OC(=O)C=C (centres undefined) | inactive |  |
| Cc1cc(=O)[nH]c(=O)[nH]1 | inactive |  |
| CCCCCCCCCC[N+](C)(CCCCCCCCCC)CCC[Si](OC)(OC)OC |  | 43.9 µM (active) |
| CC1C(C)(C)C2=C(C(=O)CCC2)C1(C)C (centres undefined) | inactive |  |
| CN(C)c1ccc2nc3ccc(=[N+](C)C)cc-3sc2c1 | inactive |  |
| CC(C)C(=O)OCCc1ccccc1 | inactive |  |
| CCC(C)(O)CCCC(C)C (centres undefined) | inactive |  |
| CCN(CC)c1cccc(C)c1 | inactive |  |
| CC1=NN(c2ccc(S(=O)(=O)O)cc2)C(=O)C1N=Nc1ccccc1 (centres undefined) | inactive |  |
| C=CCCCCCCCCC=O | inactive |  |
| Nc1ncnc2nc[nH]c12 | inactive |  |
| Nc1cccc(N)n1 | inactive |  |

| SMILES | outcome | AC50 |
| --- | --- | --- |
| CCCC(C)C(=O)OCC (centres undefined) | inactive |  |
| CC(=O)OC/C=C(/C)CCC=C(C)C | inactive |  |
| C=CC(C)(O)CC/C=C(\C)CC (centres undefined) | inactive |  |
| CC1(C)[C@@H]2CC[C@@]1(C)C(=O)C2 | inactive |  |
| CCCCC(C=O)CC (centres undefined) | inactive |  |
| COc1cc(C)ccc1O | inactive |  |
| CCC1(C)C(=O)N(Cl)C(=O)N1Cl (centres undefined) | inactive |  |
| Nc1ccc(Cl)c(N)c1 | inactive |  |
| CC(Cl)COP(=O)(OCC(C)Cl)OCC(C)Cl (centres undefined) | inactive |  |
| CCC1COC(=O)O1 (centres undefined) | inactive |  |
| C=C(C)C1CC=C(C)C(OC(C)=O)C1 (centres undefined) | inactive |  |
| Cc1cc(C)n(CO)n1 | inactive |  |
| O=C(Nc1ccccc1)c1cc(Cl)ccc1O | inactive |  |
| c1ccc(-c2nc3ccccc3[nH]2)cc1 | inactive |  |
| CC(C)CO | inactive |  |
| CCCc1ccc(O)c(OC)c1 | inactive |  |
| C=C(C)OC(C)=O | inactive |  |
